Source: PubChem BioAssay AID1159580 (chemical genetic matrix, 2015)
In all, about 5,500 compounds went through this assay and about 2,000 (36%) were called active. Inconclusive results (about 18%) are left out. Cut-off read from the data, not from the text of the source: active = normalized growth mostly below about 0.91 (no sharp cut-off); inconclusive = no clear call, values can overlap the other calls; inactive = mostly above about 0.92. Some of the results follow.

Experiment: chemical genetic growth profiling, strain panel (AID 1159580);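 note: tested at 20 µM; growth read once vehicle control cultures reached saturation at 30 °C; 1 = growth at the plate median or of vehicle wells; lower values mean less growth of the strain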
Details: growth OD
[1] = S. cerevisiae deletion strains, locus YJR075W, strain HOC1, hits give low values
[2] = S. cerevisiae deletion strains, locus YMR307W, strain GAS1, hits give low values
[3] = S. cerevisiae deletion strains, locus YPL055C, strain LGE1, hits give low values

Measured: normalized growth

OC(CNCCc1cccs1)COc1ccccc1 (stereo unspecified)
inactive: S. cerevisiae deletion strains, locus YAL013W, strain DEP1, hits give low values 0.995 | S. cerevisiae deletion strains, locus YBR229C, strain ROT2, hits give low values 0.987 | S. cerevisiae deletion strains, locus YCL061C, strain MRC1, hits give low values 0.994 | S. cerevisiae deletion strains, locus YDL101C, strain DUN1, hits give low values 0.999 | S. cerevisiae deletion strains, locus YDL134C, strain PPH21, hits give low values 0.986 | S. cerevisiae deletion strains, locus YDR150W, strain NUM1, hits give low values 0.976 | S. cerevisiae deletion strains, locus YEL061C, strain CIN8, hits give low values 0.998 | S. cerevisiae deletion strains, locus YGR078C, strain PAC10, hits give low values 0.989 | S. cerevisiae deletion strains, locus YHR030C, strain SLT2, hits give low values 0.934 | S. cerevisiae deletion strains, locus YHR087W, strain rtc3, hits give low values 0.998 | S. cerevisiae deletion strains, locus YJR043C, strain POL32, hits give low values 0.994 | [1] 1.01 | S. cerevisiae deletion strains, locus YKL190W, strain CNB1, hits give low values 0.982 | S. cerevisiae deletion strains, locus YLR039C, strain RIC1, hits give low values 0.944 | S. cerevisiae deletion strains, locus YLR058C, strain SHM2 (second series), hits give low values 0.991 | S. cerevisiae deletion strains, locus YLR085C, strain ARP6, hits give low values 1.08 | S. cerevisiae deletion strains, locus YLR262C, strain YPT6, hits give low values 0.831 | S. cerevisiae deletion strains, locus YML094W, strain GIM5, hits give low values 1.06 | S. cerevisiae deletion strains, locus YMR219W, strain ESC1, hits give low values 1 | S. cerevisiae deletion strains, locus YMR263W, strain SAP30, hits give low values 0.99 | [2] 1.13 | S. cerevisiae deletion strains, locus YNL153C, strain GIM3, hits give low values 0.995 | S. cerevisiae deletion strains, locus YNL298W, strain CLA4 (second series), hits give low values 0.964 | S. cerevisiae deletion strains, locus YNL322C, strain KRE1, hits give low values 1 | S. cerevisiae deletion strains, locus YNR030W, strain Alg12, hits give low values 1 | S. cerevisiae deletion strains, locus YOL006C, strain TOP1, hits give low values 0.939 | [3] 1.03 | S. cerevisiae deletion strains, locus YPL241C, strain CIN2, hits give low values 1.02 | S. cerevisiae deletion strains, locus YPR135W, strain CTF4, hits give low values 0.949 | S. cerevisiae strains, strain wild type, hits give low values 0.967

N=c1c[n+](N2CCOCC2)[n-]o1
inactive: S. cerevisiae deletion strains, locus YAL040C, strain CLN3, hits give low values 1 | S. cerevisiae deletion strains, locus YCL061C, strain MRC1 (second series), hits give low values 1.02 | S. cerevisiae deletion strains, locus YDR363W, strain ESC2, hits give low values 1.01 | S. cerevisiae deletion strains, locus YER002W, strain NOP16, hits give low values 1 | [1] 1.01 | [2] 1.01 | S. cerevisiae deletion strains, locus YNL175C, strain NOP13, hits give low values 1.01 | S. cerevisiae deletion strains, locus YNL197C, strain WHI3, hits give low values 0.999 | S. cerevisiae deletion strains, locus YNL224C, strain SQS1, hits give low values 1.02 | S. cerevisiae deletion strains, locus YOR083W, strain WHI5 (second series), hits give low values 1.01 | [3] 1.02
